ELG1 DNA repair: blocks ELG1-dependent DNA repair in HEK293T cells; HEK293T ELG1-luciferase reporter, luminescence, 16 h; DNA damage induced by 5-fluorouridine; Potency, µM (top dose mostly 46.1 µM), most hits filed as inhibitors; hit rate 2.3% among 330,000; note: nearly all actives have a fitted effect of over 55% in size
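Reporter activity after DNA damage by 5-fluorouridine is monitored. Compound-treated cells incubate 16 hr at 37 °C, then ONE-Glo is added for 30 min before luminescence reading.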
Sfp inh: blocks B. subtilis Sfp PPTase activity; Q9F4F7; Biochemical Sfp PPTase activity, qHTS; Potency, µM, usual class: inhibitors; hit rate 3.5% among 310,000;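 note: the enzyme is Sfp with the accession as filed and its product quenches rhodamine fluorescence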
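Buffer: 50 mM Hepes-Na pH 7.6, 10 mM MgCl2, 0.01% Nonidet P-40, 0.01% BSA. Enzyme 15 nM, pre-exposed to compound 15 min; substrates then added and fluorescence change tracked over 30 min.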
Coupling enz: counter-screen for Giardia aldolase inhibitors: coupling enzyme system; coupling enzyme system counterscreen, AmpLite Red fluorescence; AID 2472; hit rate 0.67% among 290,000; activity change, negative = inhibition, % at 58.2 µM, hits read low; in the data active = activity change below about -30%
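First, compound is pin-transferred into glyceraldehyde-3-phosphate coupling-enzyme reagent at 57.5 uM final and held 10 min at RT. Next, substrate, coupling system and AmpLite Red are added. After 20 min RT, fluorescence (525/598 nm) is read.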
Giardia kill: kills Giardia lamblia; AID 540267; hit rate 0.15% among 340,000; Giardia lamblia trophozoite viability; activity change, % at 7.66 µM, hits read low; in the data active = activity change below about -80%; inconclusive = between about -30% and that limit;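 note: parasites exposed to compound for two days anaerobically before the ATP read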
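Anaerobic 48 hrs incubation at 37 deg C of 100 trophozoites/well with test compounds; ATPLite 1-Step luminescence, 15-30 min RT, reports cellular ATP as viability.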
ELG1 FLuc counter: luciferase inhibition in cell-free luciferin readout for ELG1 hits. shares compounds with ELG1 DNA repair. cell-free firefly luciferase luminescence counter-screen, ViewLux. Potency, µM (highest dose often 46.1 µM), usual class: inhibitors. hit rate 3% among 350. AID 624247
ELG1 Luc conf: inhibits ELG1-dependent DNA repair in HEK293T cells, confirmed; Potency, µM (top dose mostly 46.1 µM), most hits filed as inhibitors; hit rate 68% among 670; shares compounds with ELG1 DNA repair; HEK293T ELG1-luciferase levels, luminescence; cells co-treated with 5-fluorouridine; note: nearly all actives have a fitted effect of over 55% in size
ELG1-Luc MMS: confirmation of human ELG1 repair inhibitors, MMS stimulated; shares compounds with ELG1 DNA repair; HEK293T luciferase-tagged ELG1 level, MMS stimulated; Potency, µM (series often up to 46.1 µM), most hits filed as inhibitors; hit rate 53% among 670; AID 624249; note: nearly all actives have a fitted effect of over 60% in size
ELG1 5-FU: confirmation of ELG1 repair inhibitors: viability with 5FU; cell viability with 5-FU, ELG1-dependent repair; shares compounds with ELG1 DNA repair; 670 tested, under 10 active; Potency, µM (series often up to 46.1 µM), most hits filed as cytotoxic;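 note: ELG1-luc HEK293T cells cotreated with 5-fluorouridine at 10 µM final; viability measured 16 h after compound addition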
ELG1 MMS viab: confirmation of ELG1 repair inhibitors: viability with MMS; Cell viability with MMS, ELG1-dependent DNA repair; hit rate 33% among 670; Potency, µM (doses to about 46.1 µM), hits mostly cytotoxic; AID 624251; shares compounds with ELG1 DNA repair;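 note: ELG1-luc HEK293T cells co-treated with 10 µM MMS; viability read 16 h after compound addition; nearly all actives have a fitted effect of over 60% in size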
ELG1 unstim viab: unstimulated viability counter-screen for ELG1 repair hits; shares compounds with ELG1 DNA repair; cell viability counter-screen, unstimulated, luminescence; Potency, µM (highest dose often 45.9 µM), hits mostly cytotoxic; hit rate 8% among 900;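 note: compound exposure lasted 16 hours before reading; nearly all actives have a fitted effect of over 55% in size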
FLuc biochem: counter-screen for ELG1 repair inhibitors: firefly luciferase inhibition; hit rate 10% among 350; Potency, µM (top dose mostly 57.5 µM), usual class: inhibitors; purified firefly luciferase, luminescence counter-screen; shares compounds with ELG1 DNA repair
Numbers stand for hits; - = inactive; ? = inconclusive; . = no result given. Only some compounds are listed: those with a hit (about 5.5% of all), similar ones and a draw of the others. Unless noted, calls come from the whole dose curve; as a rule, active = well fitted curve in the direction sought with a large enough effect; inconclusive = small, poorly fitted or top-dose-only effect, or another doubt; inactive = no such curve, though single readings can be large; an effect the other way counts as inactive or inconclusive.

SMILES | ELG1 DNA repair | Sfp inh | Coupling enz | Giardia kill | ELG1 Luc conf | ELG1-Luc MMS | ELG1 5-FU | ELG1 MMS viab | ELG1 unstim viab | others
CC1CN(C(=O)COC(=O)/C=C/c2cccc([N+](=O)[O-])c2)CC(C)O1 (configuration not stated) | 1.46µM | . | . | - | - | ? | - | ? | ?
C/C(Cl)=C\Cn1c(NCCc2ccccc2)nc2c1c(=O)n(C)c(=O)n2C | 5.2µM | - | - | - | 13µM | 5µM | - | ? | ? | ELG1 FLuc counter=-;FLuc biochem=-
COc1ccc(S(=O)(=O)N2CCOCC2)cc1NC(=O)c1cccc2c(=O)c(C)c(-c3ccccc3)oc12 | 4.1µM | - | - | - | 4.4µM | - | - | - | -
O=C(CCc1nnc2n(Cc3ccc(Cl)cc3)c(=O)c3ccccc3n12)N1CCN(c2ccccn2)CC1 | 3.7µM | - | - | - | 6.3µM | 22µM | ? | ? | -
CCc1ccc(C2c3[nH]c4ccccc4c3CCN2C(=O)c2cc(C)nn2C)cc1 (configuration not stated) | ? | - | - | - | 11µM | 20µM | ? | ? | ?
Clc1ccccc1-c1nccc(NCc2cccs2)n1 | . | - | - | . | . | . | . | . | .
CC1=C(C(=O)OCc2ccc3c(c2)OCO3)C(c2ccccc2OCc2ccccc2)NC(=O)N1 (configuration not stated) | 16.4µM | - | - | - | 22.3µM | ? | - | - | ? | ELG1 FLuc counter=-;FLuc biochem=-
O=C(NC(=S)N1CCN(C/C=C/c2ccccc2)CC1)c1cccnc1 | ? | - | - | - | . | . | . | . | .
CN1C(=O)c2ccc(NC(=O)c3ccc(N4CCCCC4)c([N+](=O)[O-])c3)cc2C1=O | 3.7µM | ? | - | - | 14µM | 14µM | ? | ? | -
S=C(Nc1ccccn1)NC1CCCCC1 | ? | ? | - | - | . | . | . | . | .
Cc1nn(Cc2noc(C(=O)NC3CCC(C)CC3)n2)c(C)c1Br (configuration not stated) | - | - | - | - | . | . | . | . | .
CC(C)(C)C1CCC2(CC1)NC(=S)N(c1ccccc1)N2 (configuration not stated) | ? | ? | - | - | . | . | . | . | .
COc1ccc(CC(=O)NCC2CCCN(Cc3ccc(SC)cc3)C2)cc1 (configuration not stated) | - | - | - | - | . | . | . | . | .
Cc1ccc(/C=C/C(=O)Nc2ccc([N+](=O)[O-])cc2)o1 | 1.8µM | 14µM | - | - | 14µM | 22µM | ? | 25µM | ?
COc1ccccc1C(=O)COC(=O)c1ccccc1OCC(=O)Nc1ccc(SC(F)F)cc1 | 4.6µM | - | - | - | 7.1µM | ? | ? | - | -
COc1ccccc1N(CC(=O)Nc1ccc(Br)cc1F)S(=O)(=O)c1cccs1 | - | . | . | - | . | . | . | . | .
Cn1c(SCC(=O)N/N=C/c2cccs2)nc2ccccc21 | - | - | - | - | . | . | . | . | .
O=S(=O)(c1ccc(F)cc1)N1CCN(C(=S)NC2CC2)CC1 | - | . | . | - | . | . | . | . | .
COc1cc(/C=C/c2nc(N)nc(-c3ccccc3O)n2)cc(OC)c1OC | 2.91µM | - | - | - | 2.23µM | 7.05µM | - | ? | ?
Cc1ccc(NC(=O)CCc2nnc3ccc(N4CCC(C)CC4)nn23)nc1 | 2.9µM | - | . | - | 4.4µM | - | ? | - | ?
CN(C)c1ccnc2sc3c(=O)n(-c4ccccc4)cnc3c12 | 12µM | - | - | - | 16µM | ? | - | - | ? | ELG1 FLuc counter=-;FLuc biochem=-
COc1ccc(-c2nn(-c3ccccc3)cc2C(=O)NCC(c2cccs2)N2CCOCC2)cc1 (configuration not stated) | 4.61µM | . | . | ? | 14.1µM | - | ? | - | -
CCOc1ccc(NC(=S)Nc2cccc3ccccc23)cc1 | ? | - | - | - | . | . | . | . | .
C[C@@H]1OC(O[C@H]2[C@H](Oc3cc(O)c4c(=O)c(O)c(-c5ccc(O)cc5)oc4c3)O[C@H](CO)[C@@H](O)[C@@H]2O)[C@H](O)[C@H](O)[C@H]1O (some centres not stated) | . | - | - | . | . | . | . | . | .
Cn1c(O)c(N=Nc2ccc(F)cc2)c2ccccc21 | - | - | - | - | . | . | . | . | .
SMILES | ELG1 DNA repair | Sfp inh | Coupling enz | Giardia kill | ELG1 Luc conf | ELG1-Luc MMS | ELG1 5-FU | ELG1 MMS viab | ELG1 unstim viab | others
COCc1ccc(-c2c(-c3cc(OC)cc(OC)c3)oc(=O)c3cc(OC)c(OC)cc23)cc1 | 0.58µM | . | . | - | 5µM | - | ? | - | ? | ELG1 FLuc counter=-;FLuc biochem=?
O=C(Cn1nc(-c2ccco2)ccc1=O)Nc1cc(C(F)(F)F)ccc1Cl | - | - | . | - | . | . | . | . | .
Cc1nn(-c2ccccc2)c(C)c1C(=O)OCC(=O)c1c(N)n(CC(C)C)c(=O)n(C)c1=O | 3.3µM | - | - | - | 4µM | 0.79µM | ? | 1.3µM | ?
O=C(Nc1ccc(N2CCCC2)c(Cl)c1)c1ccc([N+](=O)[O-])cc1 | 1.8µM | - | - | - | ? | - | ? | - | -
COc1cc2c(c(OC)c1OC)-c1ccc(OC)c(=O)cc1[C@H](NC(C)=O)CC2 | . | - | - | . | . | . | . | . | .
Cc1ncnc(N)c1CCCNc1ccccc1 | . | . | . | - | . | . | . | . | .
CCOc1nc(C#N)nc(N(c2ccccc2)c2ccccc2)n1 | . | . | . | - | . | . | . | . | .
CCOC(=O)c1cn(Cc2ccccc2)c(C(=O)OC(C)(C)C)c1O | . | . | . | - | . | . | . | . | .
COc1ccc(-c2cc(C)no2)cc1S(=O)(=O)Nc1cccc(CN2CCCC2)c1 | ? | - | . | - | . | . | . | . | .
CC(=O)c1c(C)[nH]c(C(=O)CSc2nnc(-c3ccco3)n2Cc2ccccc2)c1C | ? | - | - | - | . | . | . | . | .
CC(C)(C)C(=O)Nc1ccc(S(=O)(=O)N2CCC(c3nc4ccccc4[nH]3)CC2)cc1 | 3.7µM | . | . | - | 2.5µM | - | ? | - | -
Cc1ccc(-n2nc(CN3CCOCC3)c(-c3ccccc3)c2N)cc1Cl | 1.6µM | - | - | - | 1.4µM | 18µM | ? | 25µM | -

Assay outcomes deposited in PubChem by National Center for Advancing Translational Sciences (NCATS).
